In PubChem BioAssay AID1159580 (chemical genetic matrix, 2015):
“And” between values parts separate entries of the source, which are not always exact repeats. Identical values can stand only once. The campaign covered roughly 5,500 compounds. About 2,000 (36%) were called active. About 18% were inconclusive and are not listed. Cut-off read from the data, not from the text of the source: active = normalized growth mostly below about 0.91 (no sharp cut-off); inconclusive = no clear call, values can overlap the other calls; inactive = mostly above about 0.92. Some of the results follow.

Test: chemical genetic growth profiling, strain panel (AID 1159580);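 note: tested at 20 µM; growth read once vehicle control cultures reached saturation at 30 °C; 1 = growth at the plate median or of vehicle wells; lower values mean less growth of the strain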
Conditions: S. cerevisiae deletion strains, growth OD

Measured: normalized growth

OCc1ccccc1O
inactive: locus YAL021C, strain ccr4, stronger effect = lower value 1.02 | locus YAL026C, strain drs2, stronger effect = lower value 1.02 | locus YAL030W, strain snc1, stronger effect = lower value 1 | locus YBL061C, strain skt5, stronger effect = lower value 1.03 | locus YBR009C, strain hhf1, stronger effect = lower value 1.02 | locus YBR021W, strain FUR4, stronger effect = lower value 1.02 | locus YBR023C, strain chs3, stronger effect = lower value 1.02 | locus YBR171W, strain sec66, stronger effect = lower value 1.01 | locus YBR229C, strain ROT2, stronger effect = lower value 1.02 | locus YBR231C, strain swc5, stronger effect = lower value 1.03 | locus YBR279W, strain paf1, stronger effect = lower value 1.03 | locus YCL011C, strain gbp2, stronger effect = lower value 1.03 | locus YCL016C, strain dcc1, stronger effect = lower value 1.02 | locus YCL029C, strain bik1, stronger effect = lower value 0.995 | locus YCL069W, strain vba3, stronger effect = lower value 1 | locus YCR088W, strain abp1, stronger effect = lower value 1.04 | locus YDL005C, strain med2, stronger effect = lower value 1.02 | locus YDL035C, strain GPR1, stronger effect = lower value 1.02 | locus YDL040C, strain nat1, stronger effect = lower value 1.01 | locus YDL074C, strain BRE1, stronger effect = lower value 1.04 | locus YDL101C, strain DUN1, stronger effect = lower value 1.02 | locus YDL134C, strain PPH21, stronger effect = lower value 1.02 | locus YDL185W, strain tfp1, stronger effect = lower value 0.992 | locus YDL192W, strain arf1, stronger effect = lower value 0.991 | locus YDR001C, strain nth1, stronger effect = lower value 1.02 | locus YDR069C, strain doa4, stronger effect = lower value 1.03 | locus YDR101C, strain arx1, stronger effect = lower value 0.987 | locus YDR137W, strain rgp1, stronger effect = lower value 1.02 | locus YDR150W, strain NUM1, stronger effect = lower value 1.02 | locus YDR159W, strain sac3, stronger effect = lower value 1.05 | locus YDR162C, strain NBP2, stronger effect = lower value 1 | locus YDR195W, strain ref2 1.02 | locus YDR297W, strain sur2, stronger effect = lower value 1.02 | locus YDR318W, strain mcm21, stronger effect = lower value 0.992 | locus YDR334W, strain swr1, stronger effect = lower value 1.03 | locus YDR335W, strain msn5, stronger effect = lower value 1.03 | locus YDR388W, stronger effect = lower value 0.991 | locus YDR392W, strain spt3, stronger effect = lower value 1.03 | locus YDR502C, strain sam2, stronger effect = lower value 0.988 | locus YEL003W, strain gim4, stronger effect = lower value 1.02 | locus YEL037C, strain rad23, stronger effect = lower value 1 | locus YEL061C, strain CIN8 (second series), stronger effect = lower value 1.01 | locus YEL061C, strain CIN8, stronger effect = lower value 1.01 | locus YER015W, strain faa2, stronger effect = lower value 0.998 | locus YER016W, strain bim1, stronger effect = lower value 1.03 | locus YER110C, stronger effect = lower value 0.995 | locus YER111C, strain swi4, stronger effect = lower value 0.997 | locus YER155C, strain BEM2 (second series), stronger effect = lower value 1.05 | locus YER155C, strain BEM2, stronger effect = lower value 1.02 | locus YER167W, strain BCK2, stronger effect = lower value 1.01 | locus YFR010W, strain ubp6, stronger effect = lower value 1.02 | locus YGL078C, strain dbp3, stronger effect = lower value 0.978 | locus YGL086W, strain mad1, stronger effect = lower value 1.01 | locus YGL167C, strain pmr1, stronger effect = lower value 1.02 | locus YGL173C, strain kem1, stronger effect = lower value 1.02 | locus YGL227W, strain vid30, stronger effect = lower value 1.03 | locus YGL240W, strain doc1, stronger effect = lower value 1.05 | locus YGL248W, strain PDE1, stronger effect = lower value 1.02 | locus YGL253W, strain hxk2, stronger effect = lower value 1.02 | locus YGR135W, strain pre9, stronger effect = lower value 0.982 | locus YGR252W, strain gcn5, stronger effect = lower value 0.994 | locus YHR013C, strain ard1, stronger effect = lower value 1.06 | locus YHR027C, strain rpn1, stronger effect = lower value 1.02 | locus YHR030C, strain SLT2, stronger effect = lower value 1.01 and 1.09 | locus YHR079C, strain IRE1 (second series), stronger effect = lower value 0.977 | locus YHR079C, strain IRE1, stronger effect = lower value 1.09 | locus YHR094C, strain hxt1, stronger effect = lower value 0.982 | locus YHR129C, strain ARP1, stronger effect = lower value 1.02 | locus YHR142W, strain chs7, stronger effect = lower value 1.03 | locus YHR200W, strain rpn10, stronger effect = lower value 0.995 | locus YIL066C, strain RNR3, stronger effect = lower value 1.02 | locus YIL073C, strain SPO22, stronger effect = lower value 0.949 | locus YIL125W, strain kgd1, stronger effect = lower value 0.993 | locus YIR030C, strain dcg1, stronger effect = lower value 0.989 | locus YJL092W, strain hpr5, stronger effect = lower value 1.02 | locus YJL095W, strain BCK1 (second series), stronger effect = lower value 1.02 | locus YJL095W, strain BCK1, stronger effect = lower value 1.02 and 1.04 | locus YJL115W, strain asf1, stronger effect = lower value 1.03 | locus YJL129C, strain trk1, stronger effect = lower value 1.01 | locus YJL134W, strain LCB3, stronger effect = lower value 1.02 | locus YJL154C, strain vps35, stronger effect = lower value 1.02 | locus YJL164C, strain tpk1, stronger effect = lower value 1.02 | locus YJL166W, strain qcr8, stronger effect = lower value 1.02 | locus YJL168C, strain set2, stronger effect = lower value 0.99 | locus YJL187C, strain SWE1 (second series), stronger effect = lower value 1.02 | locus YJR043C, strain POL32, stronger effect = lower value 1.02 | locus YJR066W, strain TOR1, stronger effect = lower value 1.01 | locus YJR075W, strain HOC1, stronger effect = lower value 1.02 | locus YKL009W, strain mrt4, stronger effect = lower value 0.988
